Sampled rows, rich in hits. Any-hit rate of the full collection: about 12%.
Pf growth 48h – inhibits P. falciparum growth in the first generation, 48 h; P. falciparum luciferase growth in erythrocytes, 48 h; Potency, µM (series often up to 28.7 µM), actives largely listed as inhibitors; 310,000 tested, 5.9% active; AID 504832
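Cell-based growth assay: transgenic P. falciparum expressing firefly luciferase, cultured in red cells within RPMI 1640 containing 0.5% w/v Albumax, 24 mM bicarbonate and gentamycin. A drop in luciferase activity indicates inhibition.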
Pf growth 96h – inhibits malaria parasite growth, 96 h; P. falciparum luciferase reporter growth, 96 h; Potency, µM (series often up to 28.7 µM), hits mostly inhibitors; 320,000 tested, 6.9% active; AID 504834
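Infected RBCs, 2% Hct / 0.05% parasitemia final; luciferase-reporter P. falciparum; cpd 96 h, 37 C, 5% CO2; luciferase detection reagent; luminescence.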
NS1 function inh – influenza NS1 inhibition | AID 2326 | 270,000 tested, 0.4% active | Potency, µM (titrated, usually from 46.1 µM); calls by dose curve; also: actives are rising curves; nearly all actives have a fitted effect of over 50% in size
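Recovery from NS1-induced slow growth read by OD600 in budding yeast switched to galactose assay medium (pH 6.0, -URA) at 1:100 dilution. Compound 23 nl per well; the matching strain lacking NS1 serves as control.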
AMA1-RON2 inh – disrupts binding of P. falciparum AMA1 to RON2; AlphaScreen AMA1-biotinylated RON2 peptide binding; Potency, µM (top dose mostly 58.2 µM), most hits filed as inhibitors; 360,000 tested, 0.2% active; also: nearly all actives have a fitted effect of over 45% in size
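AMA1 (3D7) with his tag at 25 nM final met compounds first, then biotinylated RON2 peptide at 25 nM; detection used donor plus acceptor beads, 10 µg/mL apiece, read by AlphaScreen after 30 min at room temperature.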
HCV inhibitor – inhibitors of hepatitis C virus infection; Huh7.5.1 HCVcc-Cre infection, luciferase reporter, 44 h; Potency, µM (series often up to 41.8 µM), most hits filed as inhibitors; 340,000 tested, 3.4% active; AID 651820
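Infectious HCV cell culture screen: compound-treated cells (1,000/well, pre-plated 4 h) are infected with HCVcc-Cre at roughly 0.5 moi and grown 44 h. Infection is quantified by luciferase signal after 15 min substrate incubation at room temperature.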
SARS PLP yeast – inhibitors of SARS-CoV papain-like protease in yeast | S. cerevisiae expressing SARS-CoV PLpro, growth rescue | Potency, µM (series often up to 32.9 µM), hits mostly activators | 330,000 tested, 0.19% active | AID 485353; calls by dose curve; also: nearly all actives have a fitted effect of over 55% in size
Numbers stand for hits; 0 = inactive; ? = inconclusive; - = no result shown; [ ] = dose if it differs, or a comment. Unless noted, calls follow the shape of the dose curve; as a rule, active = well fitted curve in the direction sought with a large enough effect; inconclusive = small, poorly fitted or top-dose-only effect, or another doubt; inactive = no such curve, though single readings can be large; an effect the other way counts as inactive or inconclusive.

SMILES	Pf growth 48h	Pf growth 96h	NS1 function inh	AMA1-RON2 inh	HCV inhibitor	SARS PLP yeast
COC(=O)NCC12CC3CC(C1)CC(CNC(=O)OC)(C3)C2	?	?	0	0	0	0
OC[C@@H](O)[C@H](O)C(/C=N/Nc1ccccc1)=N\Nc1ccccc1	0	0	0	0	?	0
CCCCCCCCC(=O)NC(NC(=S)N1CCOCC1)C(Cl)(Cl)Cl (stereo not given)	?	?	0	0	?	0
S=C(NN=C(c1ccccc1)c1ccccn1)N(Cc1ccccn1)Cc1ccccn1	-	-	-	11µM	1.3µM	-
CC(=O)O[C@H]1CC(C)(C)C(=C=C/C(C)=C/C=C/C(C)=C/C=C/C=C(C)/C=C/C=C(\C)C(=O)C[C@@]23O[C@]2(C)C[C@@H](O)CC3(C)C)[C@](C)(O)C1	9.3µM	?	0	0	0[8.37 µM]	0
COCCN(C(=O)Cc1cccs1)C(C(=O)NCc1ccc(OC)cc1)c1ccc(C(C)C)cc1 (stereo not given)	2.08µM	2.94µM	0	0	0	0
Oc1ccccc1Nc1nc(NCc2ccco2)c2ccccc2n1	?	2.08µM	0	0	12.6µM	0
CNC(=O)c1c(NC(=O)CCS(=O)(=O)c2ccc(F)cc2)sc(C)c1C	0	0	-	0	0	0
CCOc1ccc2nc(NC(=O)CN3C(=O)C4CCCCC4C3=O)sc2c1 (stereo not given)	0	0	-	0	0	0
COc1ccc(CC(=O)NCC2CCCN(Cc3ccc(OC)cc3F)C2)cc1 (stereo not given)	0	9.3µM	0	0	0	?
COc1ccc(CCN(C)C(=O)CCc2nnc(-c3ccccc3)o2)cc1OC	0	0	0	0	0	0
O=C(OC(C(=O)NCc1ccccc1)c1ccccc1F)c1ccco1 (stereo not given)	0	0	0	0	0	0
COc1cc(OC)c(OC)cc1/C=N/N(C)c1ccccc1	-	0	0	32µM	8.9µM	0
N#CCC(CNc1ncc(C(F)(F)F)cc1Cl)OC(=O)c1ccc(Cl)cc1Cl (stereo not given)	2.94µM	2.33µM	0	0	0	0
COC(C(=O)Nc1ccnn1C1CCN(Cc2ccc(Cl)s2)CC1)c1ccccc1 (stereo not given)	?	0	0	0	0	0
CC(=O)c1ccc(NC(=O)CSc2nnc(Cn3cnc4ccccc43)o2)cc1	0	?	0	0	0	0
CCOC(=O)C1=C(COC(=O)C2(C)CC2(Cl)Cl)NC(=O)NC1c1ccccc1 (stereo not given)	0	0	0	0	0	0
Cc1nccn1CCCNCc1c(C(=O)N2CCCCCCC2)nc2ccc(Cl)cn12	?	?	0	0	0	0
COc1cc(/C=C/c2cc[n+](C)cc2)ccc1OCC(=O)Nc1ccccc1	3.7µM	0	0	0	0	0
CN(C(=O)CSCC(=O)O)C1CCCCC1	0	0	0	0	0	0
COc1ccccc1C(=O)NC1CCCCCCC1	?	?	0	0	0	0
COc1ccccc1CNC(=O)COC(=O)c1cnc(C)cn1	-	-	-	0	-	-
COC(=O)C1=C(C)N(Cc2ccccc2)C(=NCCc2ccccn2)N[C@H]1c1cccc(F)c1	12µM	8.3µM	0	0	0	?
CCN(CC)CCCN(Cc1cc2cc3c(cc2[nH]c1=O)OCO3)C(=S)NCCCOC	0	?	0	0	0	0
Cc1cccc(N/N=C(\C=N\N)C(=O)c2ccc(Br)cc2)c1	11.7µM	0	-	-	-	0
SMILES	Pf growth 48h	Pf growth 96h	NS1 function inh	AMA1-RON2 inh	HCV inhibitor	SARS PLP yeast
CCOC(=O)c1ccc(N2CCOCC2)c(NC(=O)c2c(-c3ccccc3)noc2C)c1	13.1µM	?	0	0	?	0
O=C(O)c1cc(=O)c2ccc(Cl)cc2[nH]1	-	-	0	-	-	-
CC(C)C[C@H](NC(=O)c1[nH]cnc1C(=O)N[C@H](C)c1ccccc1)C(=O)OCc1ccccc1	?	?	?	0	0	0
O=C(O)CCC(=O)N1N=C(c2ccc(Br)cc2)CC1c1cccc(Br)c1 (stereo not given)	6.6µM	0	?	0	0	0
COc1ccc(S(=O)(=O)N2CCc3cc(OC)c(OC)cc3C2)cc1	0.83µM	0	0	0	0	0
Cc1ccc(NC(=O)CSCc2cc(=O)n3cc(C)sc3n2)cc1	0	0	0	0	0	0
COc1ccc(CC(=O)Nc2cc(S(=O)(=O)Nc3ccc(OC)cc3)ccc2OC)cc1	-	-	-	0	13µM	0

Assay outcomes (PubChem BioAssay)
